Sampled rows, rich in hits. Any-hit rate of the full collection: about 7.3%.
Luc counter: Counterscreen for Luciferase (Kinase-Glo TM) Inhibition; hit rate 0.28% among 200,000; Potency, µM (doses to about 38.3 µM), actives largely listed as inhibitors; Kinase-Glo luciferase, ATP luminescence, 8 min; note: nearly all actives have a fitted effect of over 60% in size
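Compound is pinned into ATP-containing buffer (10 uM ATP, imidazole pH 7.2, 7 mM MgCl2). Kinase-Glo luciferase reagent is then added. Light output is recorded following an 8-min room-temperature incubation.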
FLuc counter: qHTS profiling assay for firefly luciferase inhibitor/activator using purifed enzyme and Km concentrations of substrates (counterscreen for miR-21 project) | AID 588342, 2011 | Luciferin 4-monooxygenase (Photinus pyralis), P08659 | purified FLuc, Km substrates, luminescence inhibition | Potency, µM (highest dose often 57.5 µM), usual class: inhibitors | hit rate 6.9% among 360,000; note: nearly all actives have a fitted effect of over 55% in size
Target sequence (P08659 whole entry, looked up): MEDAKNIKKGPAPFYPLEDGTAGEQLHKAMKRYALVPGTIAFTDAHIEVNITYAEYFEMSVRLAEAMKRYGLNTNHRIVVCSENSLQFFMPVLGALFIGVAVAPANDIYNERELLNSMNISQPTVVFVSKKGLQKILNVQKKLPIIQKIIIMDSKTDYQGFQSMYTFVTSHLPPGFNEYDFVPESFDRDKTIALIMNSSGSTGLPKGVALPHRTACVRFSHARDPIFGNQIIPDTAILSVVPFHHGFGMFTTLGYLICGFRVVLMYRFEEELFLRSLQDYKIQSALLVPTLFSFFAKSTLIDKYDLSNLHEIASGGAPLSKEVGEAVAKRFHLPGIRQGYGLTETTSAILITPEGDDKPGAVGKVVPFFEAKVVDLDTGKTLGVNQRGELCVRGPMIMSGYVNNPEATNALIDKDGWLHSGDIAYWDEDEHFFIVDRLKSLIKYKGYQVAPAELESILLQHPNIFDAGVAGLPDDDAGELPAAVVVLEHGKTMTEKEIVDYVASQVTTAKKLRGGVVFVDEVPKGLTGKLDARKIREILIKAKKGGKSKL
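Purified P. pyralis luciferase, 10 nM final, with Km-level 10 uM D-luciferin and 10 uM ATP in 50 mM Tris acetate pH 7.5, 10 mM Mg acetate, 0.01% Tween-20, 0.05% BSA; 6-point qHTS titration about 60 µM downward; luminescence read.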
NPC1 prom act: qHTS Assay for NPC1 Promoter Activators; hit rate 2.4% among 320,000; Huh7 NPC1 promoter luciferase reporter, 24 h; Potency, µM (titrated, usually from 9.22 µM), usual class: activators; AID 485313, 2010; note: nearly all actives have a fitted effect of over 60% in size
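Luminescence from an NPC1 promoter-driven luciferase reporter in stably transfected Huh7 cells was measured after 24 h compound treatment at 37 °C, followed by 10 min ambient incubation with luciferase detection reagent.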
ELG1 genotox: qHTS screen for small molecules that induce genotoxicity in human embryonic kidney (HEK293T) cells expressing luciferase-tagged ELG1; Potency, µM (top dose mostly 46 µM), actives largely listed as activators; HEK293T ELG1-luciferase reporter, luminescence, 16 h; hit rate 1.3% among 330,000; note: nearly all actives have a fitted effect of over 60% in size
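After overnight (16 hr) compound treatment at 37 °C, ELG1-luciferase HEK293T cells were lysed with ONE-Glo; luminescence quantified 30 min later at room temperature.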
Rab9 prom act: qHTS Assay for Rab9 Promoter Activators | hit rate 2.8% among 320,000 | Huh7 Rab9 promoter-luciferase reporter, luminescence, 24 h | Potency, µM (top dose mostly 9.22 µM), hits mostly activators | AID 485297, 2010; note: nearly all actives have a fitted effect of over 60% in size
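Stable Rab9-luc Huh7, 1500 cells/well, 2 h settle; cmpd in DMSO, 24 h, 37 °C/5% CO2; luciferase reagent 10 min RT; luminescence.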
SMN2 splice enh: qHTS Assay for Enhancers of SMN2 Splice Variant Expression | HEK293 SMN2-luciferase splicing reporter, luminescence, 30-36 h | Potency, µM (highest dose often 46.1 µM), usual class: activators | hit rate 2.8% among 210,000 | AID 1458, 2008; note: nearly all actives have a fitted effect of over 55% in size
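HEK293 cells carry an SMN2 […]–luciferase reporter in which exon 7 inclusion puts luciferase in frame. Cells were plated 10-12 h before compound addition, then incubated 30-36 h at 37C. ONE-Glo luminescence was read; sodium butyrate at 4.5 mM final served as control.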
Numbers stand for hits; [ ] = remark or other dose. Calls come from the whole dose curve; as a rule, active = well fitted curve in the direction sought with a large enough effect; inconclusive = small, poorly fitted or top-dose-only effect, or another doubt; inactive = no such curve, though single readings can be large; an effect the other way counts as inactive or inconclusive.

How did Cc1ncoc1C(=O)Nc1ncc([N+](=O)[O-])s1 do in these assays?
Luc counter: 11µM; FLuc counter: 6.7µM; NPC1 prom act: 0.71µM; ELG1 genotox: inconclusive; Rab9 prom act: 0.32µM; SMN2 splice enh: 4.5µM

How did COC(=O)c1ccc(N2CCCCC2)c(N)c1 do in these assays?
Luc counter: inactive; FLuc counter: 10.7µM; NPC1 prom act: inconclusive; ELG1 genotox: inconclusive; Rab9 prom act: 3.55µM; SMN2 splice enh: 22.4µM

Results for CC(C)(C)NC(=O)CSc1nc2ccc(Nc3nc(N4CCOCC4)nc(N4CCOCC4)n3)cc2s1 ?
Luc counter: inactive; FLuc counter: inactive; NPC1 prom act: inactive; ELG1 genotox: inactive; Rab9 prom act: inactive; SMN2 splice enh: inactive

How did COc1cccc(C(=O)/C=C/Nc2ccc(S(=O)(=O)Nc3ccc(C(C)=O)cc3)cc2)c1 do in these assays?
FLuc counter: inconclusive; NPC1 prom act: inactive; ELG1 genotox: inactive; Rab9 prom act: inactive

Results for Cc1cc(Cl)ccc1OCC(=O)Nc1ccccc1CO ?
Luc counter: inactive; FLuc counter: 21µM; NPC1 prom act: inactive; ELG1 genotox: inconclusive; Rab9 prom act: inactive; SMN2 splice enh: inactive

What do the screens show for `O=C(O)CN1C(=O)/C(=C/c2ccsc2)SC1=S`?
Luc counter: inactive; FLuc counter: 19µM; NPC1 prom act: inactive; ELG1 genotox: inactive; Rab9 prom act: inactive; SMN2 splice enh: inactive

What do the screens show for `Cc1ccc(NC(=O)c2nc3nccc(C)n3n2)cc1S(=O)(=O)N1CCCCC1`?
ELG1 genotox: inactive

Results for COc1ccccc1C(=O)Oc1ccc2c(c1)O/C(=C\c1ccncc1)C2=O ?
Luc counter: inactive; FLuc counter: inconclusive; NPC1 prom act: inactive; ELG1 genotox: inactive; Rab9 prom act: inactive; SMN2 splice enh: inactive

What do the screens show for `Cc1ccccc1OCC(=O)OCC(=O)c1cc(C)n(C2CC2)c1C`?
FLuc counter: inconclusive; NPC1 prom act: inactive; ELG1 genotox: inactive; Rab9 prom act: inactive

How did CCc1ccc(NC2=CC(=O)C(=O)c3ccccc32)cc1 do in these assays?
FLuc counter: 11µM; NPC1 prom act: inactive; ELG1 genotox: inactive; Rab9 prom act: inactive

Results for Cc1nn(C)c(C)c1/C=C/C(=O)c1ccccc1 ?
Luc counter: inactive; FLuc counter: 19µM; NPC1 prom act: inconclusive; ELG1 genotox: 16µM; Rab9 prom act: 3.5µM; SMN2 splice enh: inactive

What do the screens show for `Cc1ccc2c(c1)COc1c3ccc(C(=O)N4CCOCC4)cc3nn1-2`?
FLuc counter: 9.5µM; NPC1 prom act: 2.5µM; ELG1 genotox: 16µM; Rab9 prom act: 1.6µM

How did Cc1ccc(-c2nc3sc4c(c3c(=O)n2N)CC(C)(C)OC4)cc1 do in these assays?
Luc counter: inactive; FLuc counter: inactive; NPC1 prom act: inactive; ELG1 genotox: inactive; Rab9 prom act: inactive; SMN2 splice enh: inactive

What do the screens show for `COc1ccccc1-c1c(C)nn2c(N)c(-c3ccccc3)cnc12`?
FLuc counter: 19µM; NPC1 prom act: inactive; ELG1 genotox: inactive; Rab9 prom act: inactive

How did CCOc1ccccc1-c1nc(-c2ccc(-c3ccccc3)nc2OCC)no1 do in these assays?
FLuc counter: inactive; SMN2 splice enh: inactive

Results for O=C(COC(=O)c1cc(-c2ccccc2)nc2ccccc12)Nc1ccc2c(c1)OCO2 ?
Luc counter: inactive; FLuc counter: inconclusive; NPC1 prom act: inactive; ELG1 genotox: inactive; Rab9 prom act: inactive; SMN2 splice enh: inactive

Results for Cc1c(C(=O)Nc2cccnc2)oc2ccc(Br)cc12 ?
FLuc counter: 2.69µM; NPC1 prom act: inconclusive; ELG1 genotox: 18.3µM; Rab9 prom act: 3.16µM

Results for O=C(CNC(=O)c1ccc(-c2ccccc2)cc1)Nc1ccc(S(=O)(=O)Nc2ncccn2)cc1 ?
FLuc counter: 17µM; NPC1 prom act: inactive; ELG1 genotox: inactive; Rab9 prom act: inactive

What do the screens show for `CCn1c2ccccc2c2cc(NC(=O)COC(=O)c3ccccc3F)ccc21`?
Luc counter: inactive; FLuc counter: inactive; NPC1 prom act: inactive; ELG1 genotox: inconclusive; Rab9 prom act: inactive; SMN2 splice enh: inactive

Results for C=C[C@]1(C)C[C@H](OC(=O)CO)[C@]2(C)C3C(=O)CC[C@]3(CC[C@H]2C)[C@H](C)[C@H]1O (stereo partly drawn) ?
Luc counter: inactive[7.66 µM]; SMN2 splice enh: inactive[9.22 µM]

What do the screens show for `CCc1ccc2oc(C(=O)Nc3nc(-c4ccc(F)cc4)ns3)c(C)c2c1`?
FLuc counter: 6.75µM; SMN2 splice enh: inactive

What do the screens show for `COc1ccc(Nc2nccc3c2nnn3C)cc1`?
Luc counter: inactive; FLuc counter: 10.7µM; NPC1 prom act: 1.26µM; ELG1 genotox: 5.8µM; Rab9 prom act: 2.24µM; SMN2 splice enh: inconclusive

What do the screens show for `Cc1cc(C)c2c(-n3cccc3)c(C(=O)NCCCN3CCCCC3)sc2n1`?
FLuc counter: inactive

Results for COc1ccc(/C=C(\C#N)C(=O)Nc2ccccn2)cc1 ?
FLuc counter: 2.1µM; NPC1 prom act: inactive; ELG1 genotox: inconclusive; Rab9 prom act: inactive

Results for Cc1ccc(-c2cc(C(F)(F)F)n3nc(-c4cccc(Br)c4)cc3n2)cc1 ?
FLuc counter: inactive; SMN2 splice enh: inactive

Results for Cn1cc(Cl)c(C(=O)OCC(=O)Nc2nc(-c3ccc(Br)cc3)cs2)n1 ?
Luc counter: inactive; FLuc counter: inconclusive; NPC1 prom act: inactive; ELG1 genotox: inactive; Rab9 prom act: inactive; SMN2 splice enh: 16µM

Results for CC#CCCCC(=O)Nc1ccc(C(=O)O)cc1 ?
Luc counter: inactive; FLuc counter: inactive; NPC1 prom act: inactive; ELG1 genotox: inactive; Rab9 prom act: inactive; SMN2 splice enh: inactive

What do the screens show for `COC(=O)c1c(SC)nc2ccccc2c1OCc1cccc(C)c1`?
FLuc counter: inactive

How did COc1cccc2c1Oc1ncccc1N(C(=O)CCC(=O)NC(C)C)C2 do in these assays?
FLuc counter: inactive

Results for COc1cccc(NC(=O)CC(=O)c2ccc([N+](=O)[O-])cc2)c1 ?
FLuc counter: 2.1µM; NPC1 prom act: inconclusive; ELG1 genotox: inactive; Rab9 prom act: inactive[1.84 µM]

What do the screens show for `Cc1ccc(-c2ccc(SCC(=O)Nc3ccc4c(c3)OCCO4)nn2)cc1`?
Luc counter: inactive; FLuc counter: 1.9µM; NPC1 prom act: inactive; ELG1 genotox: inactive; Rab9 prom act: inactive; SMN2 splice enh: inactive
